Here are results for 14 compounds from PubChem BioAssay (NCI).

Molecules are shown by their SMILES. Compounds without any hit were thinned out: in the full panel of roughly 83,000, 20% have a hit.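 Compound tested at a single concentration for 48 hours in 96-well plates; a percent growth value below 10 was scored as active.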 Values without a mark were called inactive. Calls of active or inactive are those of the source.

Among the test systems are HCT-15 colon; HT29 colon; SNB-75 CNS; SNB-19 CNS; U251 CNS; PC-3 prostate; SK-MEL-5 melanoma; UACC-62 melanoma; LOX IMVI melanoma; SK-MEL-28 melanoma.
Assay in all cases: NCI-60 one-dose screen, 48 h (100 = growth as untreated, 0 = no growth, -100 = all killed)
Holding throughout (details): 10 µM

As for `COc1ccc(Cc2cnc(N)nc2N)cc1OC`, the growth in the test with HCT-15 colon is 101%; in the test with HT29 colon, 99%; with SNB-75 CNS, 79.4%; in the test on SNB-19 CNS, 100%; in the test with U251 CNS, 97.1%; with PC-3 prostate, 88.6%. In addition, the growth is 101% in the test with SK-MEL-5 melanoma, 96.9% in the test with UACC-62 melanoma, 97% in the test on LOX IMVI melanoma and 119% in the test on SK-MEL-28 melanoma.
On to `COc1ccc(/C=C/C(=O)C(=O)/C=C/c2ccc(OC)c(OC)c2)cc1OC`, for which the growth in the test on HCT-15 colon is -3.56% (active); in the test with HT29 colon, -35.2% (active); with SNB-75 CNS, 64.9%; in the test with SNB-19 CNS, 33.1%; with U251 CNS, 6.4% (active); with PC-3 prostate, 43.6%. Besides, the growth in the test on SK-MEL-5 melanoma was 77.9%; in the test on UACC-62 melanoma, -10.8% (active); in the test on LOX IMVI melanoma, -66.4% (active); with SK-MEL-28 melanoma, -9.43% (active).
Take `O=C(CC(CC(=O)c1ccccc1)c1ccccc1O)c1ccccc1`: the growth is 96.5% in the test on HCT-15 colon; 90.3% in the test with HT29 colon; 89.1% with SNB-75 CNS; 91.2% with SNB-19 CNS; 92% in the test with U251 CNS; 81% with PC-3 prostate. The growth with SK-MEL-5 melanoma is 88.6%; in the test with UACC-62 melanoma, 81.5%; with LOX IMVI melanoma it was 93.5%; with SK-MEL-28 melanoma, 101%.
As for `CC1OC2CC(=O)OC2C2=C1C(=O)c1c(O)c3c(c(O)c1C2=O)C1CC(O)C3(O)C(C)O1` (stereo not drawn), the growth is -15.8% (active) with HCT-15 colon; -15.9% (active) in the test on HT29 colon; -28.9% (active) in the test with SNB-75 CNS; 4.68% (active) in the test on SNB-19 CNS; -23.4% (active) with U251 CNS; 7.91% (active) in the test on PC-3 prostate. In addition, the growth in the test with SK-MEL-5 melanoma is -96.1% (active); in the test with UACC-62 melanoma, -76.5% (active); in the test on LOX IMVI melanoma it was -65.9% (active); with SK-MEL-28 melanoma it was -51.5% (active).
Regarding `CC1C(=NC(=O)c2cnccn2)C(C)C(c2ccc(Cl)cc2)NC1c1ccncc1` (stereo not drawn), the growth is 78.8% in the test with HCT-15 colon; 73% in the test with HT29 colon; 78.5% in the test on SNB-75 CNS; 88.4% in the test with SNB-19 CNS; 76.4% in the test with U251 CNS; 75.6% in the test on PC-3 prostate. Further, the figures for the growth in the test on SK-MEL-5 melanoma, in the test on UACC-62 melanoma and with SK-MEL-28 melanoma were 88.2%, 91.3% and 101%, respectively.
As to `Cc1ccc2nc(Cl)c(-c3nc4ccccc4o3)cc2c1`, the growth in the test with HCT-15 colon is 79.4%; in the test on HT29 colon, 102%; in the test on SNB-75 CNS, 90.2%; in the test on SNB-19 CNS, 93.2%; with U251 CNS, 102%; with PC-3 prostate, 79.8%. The growth was 88.7% in the test with SK-MEL-5 melanoma, 94.9% in the test on UACC-62 melanoma, 82.8% with LOX IMVI melanoma and 104% in the test on SK-MEL-28 melanoma.
As to `CCn1c(SCc2ccc(C)cc2)nnc1-c1nn(-c2ccc(Cl)cc2Cl)c(-c2ccc(Cl)cc2)c1C`, the growth with HCT-15 colon is 11.6%; with HT29 colon, 2.65% (active); with SNB-75 CNS it was 23.3%; with SNB-19 CNS, 22.1%; in the test on U251 CNS, 14.4%; in the test on PC-3 prostate, 5.63% (active). The growth in the test with SK-MEL-5 melanoma is -92.3% (active); with UACC-62 melanoma it was 21.2%; in the test with LOX IMVI melanoma it was 7.19% (active); with SK-MEL-28 melanoma, 30.3%.
As to `O=S(=O)(O)c1ccc(Cl)cc1`, the growth is 100% in the test on HCT-15 colon; 93.6% with HT29 colon; 100% with SNB-75 CNS; 102% in the test on SNB-19 CNS; 101% in the test on U251 CNS; 96.5% in the test on PC-3 prostate. Further, the growth is 98.3% with SK-MEL-5 melanoma, 99.8% in the test on UACC-62 melanoma, 96.3% with LOX IMVI melanoma and 113% in the test on SK-MEL-28 melanoma.
On to `O=C(CI)OCC(COC(=O)CI)OC(=O)CI`, for which the growth in the test with HCT-15 colon is 53%; in the test with HT29 colon, 79.2%; with SNB-75 CNS, 116%; with SNB-19 CNS it was 101%; in the test on U251 CNS it was 100%; in the test on PC-3 prostate, 94%. Also, the growth in the test on SK-MEL-5 melanoma was 93.1%; in the test with UACC-62 melanoma, 80.9%; with SK-MEL-28 melanoma, 92.3%.
As for `C[C@@H](O)[C@H]1C(=O)N2C(C(=O)O)=C(SCCN=CN)C[C@H]12`, the growth is 8.86% (active) in the test with HCT-15 colon; -3.23% (active) in the test on HT29 colon; 0.941% (active) with SNB-75 CNS; 8.6% (active) with SNB-19 CNS; 2.44% (active) in the test with U251 CNS; 1.74% (active) with PC-3 prostate. Moreover, the growth was -87.2% (active) with SK-MEL-5 melanoma, -38.8% (active) with UACC-62 melanoma, -42.6% (active) with LOX IMVI melanoma and -41.3% (active) with SK-MEL-28 melanoma.
As to `N#Cc1ccc(C(=O)CSc2nccc(Nc3ccc(C(=O)O)cc3)n2)cc1`, the growth in the test on HCT-15 colon was 106%; with HT29 colon it was 104%; with SNB-75 CNS it was 106%; in the test on SNB-19 CNS, 99%; in the test on U251 CNS, 106%; in the test with PC-3 prostate, 99.5%. The growth in the test with SK-MEL-5 melanoma is 99.1%; with UACC-62 melanoma it was 103%; in the test with LOX IMVI melanoma it was 101%; with SK-MEL-28 melanoma, 110%.
As for `O=S(=O)(O)c1cccc(Nc2ccc3ccccc3c2)c1`, the growth in the test with HCT-15 colon was 110%; in the test with HT29 colon, 99%; in the test with SNB-75 CNS, 78.2%; in the test with SNB-19 CNS, 96.3%; with U251 CNS, 95.5%; in the test on PC-3 prostate, 79%. Further, the growth is 99% in the test on SK-MEL-5 melanoma, 88.1% in the test on UACC-62 melanoma, 93.4% in the test on LOX IMVI melanoma and 108% with SK-MEL-28 melanoma.
Consider `O=[N+]([O-])c1ccc2ncccc2c1Cl`, for which the growth in the test with HCT-15 colon is 13.2%; in the test on HT29 colon it was 9.81% (active); in the test on SNB-75 CNS it was 73.9%; with SNB-19 CNS, 62.7%; in the test on U251 CNS, 35.9%; with PC-3 prostate, 38.5%. In addition, the growth in the test with SK-MEL-5 melanoma is 89.3%; in the test on UACC-62 melanoma, 54.7%; in the test with LOX IMVI melanoma, 20.9%; with SK-MEL-28 melanoma, 76.2%.
As to `CN(C)CCCSc1ccccc1NC1=C(Cl)C(=O)C(Nc2ccccc2SCCCN(C)C)=C(Cl)C1=O`, the growth with HCT-15 colon is 72.1%; in the test with HT29 colon, 22.7%; with SNB-75 CNS, 105%; in the test with SNB-19 CNS it was 90.6%; with U251 CNS it was 23%; in the test on PC-3 prostate, 42.8%. Also, the growth in the test on SK-MEL-5 melanoma is 91.1%; with UACC-62 melanoma, 60.7%; with LOX IMVI melanoma, -81.7% (active); in the test with SK-MEL-28 melanoma it was 104%.
